# TDP1 cell noCPT – qHTS for Inhibitors of human tyrosyl-DNA phosphodiesterase 1 (TDP1): qHTS in cells in absence of CPT; hit rate 15% among 420,000; Potency, µM (series often up to 46.2 µM), inactives show top-dose activity change, negative = growth inhibition, usual class: inhibitors; DT40 Tdp1-/- hTDP1 cells, no CPT, ATP luminescence, 48 h; also: potency is read from the fitted curve at half-maximal effect; nearly all actives have a fitted effect of over 55% in size
#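 Compound effects on proliferation are scored in DT40 Tdp1-/-;hTDP1 cells in the absence of CPT. ATP levels (CellTiter-Glo luminescence) are recorded after a ≥48 hr, 37 °C incubation.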
# DT40 TDP1 CPT – DT40-hTDP1 cell growth loss with CPT; chicken DT40 Tdp1-/-;hTDP1 cells + 20 nM CPT, ATP luminescence, 48 h; Potency, µM (series often up to 46.2 µM), for inactives: top-dose activity change, negative = growth inhibition, actives largely listed as inhibitors; hit rate 12% among 420,000; AID 686979; also: potency is read from the fitted curve at half-maximal effect; nearly all actives have a fitted effect of over 55% in size
#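 Chicken DT40 Tdp1-/- cells complemented with human TDP1, 400 cells/well, exposed to compounds plus 20 nM camptothecin for at least 48 h at 37 C; viability read as ATP content by CellTiter-Glo luminescence.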
# HT1080 IDH1KD tx – kills HT-1080 cells with IDH1 knockdown; AID 686971; hit rate 2% among 360,000; Potency, µM (titrated, usually from 46.1 µM), without a hit: at the top dose activity, negative = toxicity, usual class: cytotoxic; HT-1080 IDH1 knockdown viability, ATP luminescence, 48 h;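 also: potency is read from the fitted curve at half-maximal effect; 0% = DMSO wells and -100% = cell-free medium wells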
#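 CellTiter-Glo luminescence after 48 h compound exposure at 37 degrees C of IDH1-knockdown HT-1080 cells in 5% FBS RPMI. %Activity scaled between DMSO wells and cell-free media wells, with curves fitted and assigned curve classes.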
# IL-1B inflam inh – inhibitors of inflammasome signaling (IL-1 beta secretion) | THP-1 LPS/ATP IL-1B secretion, AlphaLISA, 16 h; stronger effect = lower value | activity change, % at 57.5 µM | hit rate 4.7% among 360,000; in the data active = activity change below about -50%; inconclusive = mostly about -30% to -49%
#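 Secreted IL-1B measured by AlphaLISA bead assay after 16 h compound exposure of THP-1 cells; compounds (final up to 57.5 uM) added 1 h before LPS (250 ng/mL) and ATP (1.25 mM) stimulation; lower signal means less secretion.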
# HT1080NT lethal – kills 2HG-producing HT-1080-NT fibrosarcoma cells; HT-1080-NT fibrosarcoma viability, CellTiter-Glo ATP luminescence, 48 h; Potency, µM (top dose mostly 46.1 µM), for inactives: top-dose activity, negative = less viability, hits mostly cytotoxic; hit rate 1.6% among 360,000; AID 686970;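 also: NT is the 2HG producing partner of a matched IDH1 knockdown line; potency is read from the fitted curve at half-maximal effect; 0% = DMSO-treated cells and -100% = media-only wells without cells; nearly all actives have a fitted effect of over 55% in size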
#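 HT-1080-NT; 750 cells/well; 5% FBS RPMI; 48 h compound, 37 degrees C; CellTiter-Glo luminescence; curve fitting and curve-class assignment.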
# An asterisk follows results filed as active; ? = inconclusive; . = not tested or not shown; ! = not confirmed by another sample. Rows were chosen to be rich in hits. Some 19% of all compounds tested hit in one or more screens of this group. Unless noted, calls follow the shape of the dose curve; as a rule, active = well fitted curve in the direction sought with a large enough effect; inconclusive = small, poorly fitted or top-dose-only effect, or another doubt; inactive = no such curve, though single readings can be large; an effect the other way counts as inactive or inconclusive. Unless noted, % is scaled to controls: 0 for no effect and ±100 for the full control effect.
SMILES,TDP1 cell noCPT,DT40 TDP1 CPT,HT1080 IDH1KD tx,IL-1B inflam inh,HT1080NT lethal
Cc1cccc(NC(=O)CSc2nc3ccc(NC(=O)COc4ccc(Cl)cc4)cc3s2)c1,6.51µM*,7.31µM*,.,.,.
Cc1ccc(C(=O)NCC(=O)OCc2nnc(-c3ccc([N+](=O)[O-])cc3)o2)s1,-29.3%,?,0.2%,0.0,-1.7%
Cc1ccc([C@@H]2C[C@H]3[C@@H](CN2S(=O)(=O)c2ccc(C)cc2)C(=O)C[C@@H](c2ccc(Cl)cc2)N3S(=O)(=O)c2ccccc2C)cc1,-10.9%,-10.9%,4.9%,16.3,0.7%
C=CCn1c(CSCc2ccccc2)nnc1SCC(=O)N1CCN(c2ccccc2)CC1,14.6µM*,?,2.8%,0.0,3.1%
CN1C(=O)Cc2cc(S(=O)(=O)CCC(=O)N3CCN(c4ccccc4F)CC3)ccc21,3.3%,?,.,.,.
O=C(NC(=S)NNC(=O)c1ccc(Cl)cc1Cl)c1cccnc1,?,?,-27.9%,54.9,0.1%
COC(=O)c1c(NC(=O)C(=O)N2CCOCC2)sc2c1CCCC2,3.0%,-18.5%,-2.8%,-27.1,-6.3%
O=C(C1CCN(S(=O)(=O)c2cccc3nonc23)CC1)N1CCCCC1,-9.5%,-1.1%,2.5%,16.0,-0.8%
CCc1noc(-c2ccc(NC(C)c3ccccc3)c([N+](=O)[O-])c2)n1 (stereo unspecified),?,18.4µM*,.,.,.
CCN(CC)C(=O)Cn1cc(C(=O)C(=O)Nc2ccc3c(c2)OCCO3)c2ccccc21,23.1µM*,18.4µM*,?,?,?
Cc1ccc(S(=O)(=O)N2CCN(CC(=O)NC3CCCc4ccccc43)CC2)cc1C (stereo unspecified),18.4µM*,?,-15.2%,-54.0*!,-2.6%
NC(=NCCc1ccccc1)NC(=O)c1cc(Cl)ccc1O,18.4µM*,?,-22.3%,-11.1,-11.8%
O=[N+]([O-])CC(c1ccccc1)c1c[nH]c2ccccc12 (stereo unspecified),5.8µM*,7.31µM*,14.6µM*,4.8,?
Cc1cccc(NC(=S)NCCC(c2ccccc2)c2ccccc2)c1,16.4µM*,?,-8.4%,-6.9,-2.2%
COc1ccc(-c2oc(=O)c3cc(OC)c(OC)cc3c2/C=C/c2cccc([N+](=O)[O-])c2)cc1,9.2µM*,8.2µM*,-1.6%,57.8,1.8%
CCCN[C@H]1CCc2nc(N)sc2C1,16.8µM*!,?,-1.5%,-3.9,8.7%
Cc1nc(CN(C)Cc2nc(Cc3ccccc3Cl)no2)cs1,-26.3%,-16.6%,-1.2%,8.8,-2.9%
O=C(COc1ccc(S(=O)(=O)N2CCOCC2)cc1)NCCc1ccc(Cl)cc1,18.4µM*,?,-14.7%,-23.5,-15.3%
O=C(C1CCN(S(=O)(=O)c2cccc3nonc23)CC1)N1CCN(c2ccccc2)CC1,23.1µM*,?,.,.,.
O=C(NCc1cccs1)c1ccc2sc([C@@H]3O[C@H](CO)[C@H](O)[C@H](O)[C@H]3O)nc2c1,0.1%,-18.2%,13.7%,40.8,20.0%
CSc1cccc(Nc2cc(C(=O)NC3CCCCC3)c3ccccc3n2)c1,-25.1%,?,.,.,.
O=C(c1ccco1)N1CCC(c2nc3c(nnn3Cc3ccccc3Cl)c(=O)[nH]2)CC1,?,?,-23.2%,9.7,-13.5%
CS(=O)(=O)N1CCC2(CCN(c3cccc(-c4ccccc4)c3)CC2)CC1,20.6µM*,?,.,.,.
CC(C)(C)c1nc2c(s1)CCc1onc(-c3ccc(Cl)cc3)c1-2,1.1%,6.4%,1.9%,37.4,-2.9%
Cc1oc2ccc(O)c(CN(C)Cc3ccccc3)c2c1C(=O)Nc1cccc(Cl)c1C,6.51µM*,6.51µM*,.,.,.
SMILES,TDP1 cell noCPT,DT40 TDP1 CPT,HT1080 IDH1KD tx,IL-1B inflam inh,HT1080NT lethal
CCOC(=O)C1=C(COC(=O)c2ccc(Cl)c(S(=O)(=O)N3CCOCC3)c2)NC(=O)NC1C (stereo unspecified),1.6%,0.8%,-6.1%,-1.6,-6.1%
CC(=O)OC(C(=O)NCc1ccc(F)cc1)c1ccccn1 (stereo unspecified),-5.0%,5.8%,12.7%,23.7,10.5%
CC(C)CCNC(=O)C1(C)CCN1Cc1ccc2ccccc2c1 (stereo unspecified),23.1µM*,?,?,-2.3,?
CC(=O)Nc1ccc(-c2csc(NNC(=O)c3ccccc3)n2)cc1,1.3µM*,11.6µM*,-1.1%,?,-1.2%
Oc1cc2c(cc1O)[C@H](c1ccccc1)CNCC2,26.6µM*,26.6µM*,.,.,.
COc1ccc(OC)c(NS(=O)(=O)c2cc3c4c(c2)CCN4C(=O)CC3)c1,-13.7%,-17.7%,-2.6%,6.8,-13.0%
O=S(=O)(Nc1cc2nc3ccccc3nc2n1Cc1ccccc1)c1ccc(Cl)cc1,23.1µM*,?,-5.9%,-91.3*,?
O=C(O)c1cc(-c2ccco2)nc2ccccc12,-0.3%,-4.0%,6.0%,25.2,-0.3%
O=C(O)c1ccc(/C=N/n2cc(-c3ccccc3)[nH]c2=S)cc1,-14.3%,-8.3%,-4.7%,6.5,8.8%
CCOC(=O)C1=CCC(c2ccccc2C(F)(F)F)N(S(=O)(=O)c2ccc(C)cc2)C1 (stereo unspecified),23.1µM*,23.1µM*,?,-7.1,-22.2%
CCc1cccc(CC)c1-n1c(SCC(=O)N2CCc3ccccc3C2)nnc1-c1cccnc1,23.1µM*,18.4µM*,?,-57.8*,?
O=C(C[C@@H]1C/C=C\CC[C@H](Cc2ccc(F)cc2)C(=O)OC[C@@H](Cc2ccccc2)NC1=O)NCCO,?,?,4.3%,7.6,18.1%
NC(c1csc(Nc2ncccn2)n1)c1ccccc1Cl (stereo unspecified),20.6µM*,20.6µM*,?,-1.3,?
CCCCn1c2ccc(F)cc2c2nnc(NN)nc21,?,18.4µM*,-17.5%,77.4,-0.7%
COc1ccc(C(=O)C23CC4CC(C2)CC(C(=O)c2ccc(OC)cc2)(C4)C3)cc1,16.4µM*,?,0.4%,13.0,1.6%
CCN(CC)c1ccc(C(=O)OCc2cc(=O)oc3cc(O)ccc23)cc1,16.4µM*,?,?,54.5,?
CCC1(c2ccc(F)cc2)NC(=O)N(CC(=O)NCc2ccccc2Cl)C1=O (stereo unspecified),?,-25.1%,0.3%,-3.9,16.0%
CC(=O)Nc1nc2n(n1)C(c1ccc(F)cc1)C=C(c1ccccc1)N2 (stereo unspecified),17.8µM*,?,-1.5%,3.1,-0.9%
O=Cc1cn(-c2ccc(F)cc2)c2ccccc12,?,-28.9%,4.4%,19.8,6.1%

# From PubChem
